# Data as given in PubChem BioAssay (NCATS).
# Records with an inconclusive call do not appear. A call without a number means that no potency is given here. Active and inactive are the calls of the source. Unless noted, calls come from the whole dose curve; as a rule, active = well fitted curve in the direction sought with a large enough effect; inconclusive = small, poorly fitted or top-dose-only effect, or another doubt; inactive = no such curve, though single readings can be large; an effect the other way counts as inactive or inconclusive.
# Legend:
# [1] = biological target: Tyrosyl-DNA phosphodiesterase 1 (Homo sapiens) (UniProt Q9NUW8); experiment: Confirmation Assay for Inhibitors of Tyrosyl-DNA Phosphodiesterase (TDP1) (AID 489007); conditions: recombinant human TDP1 enzymatic activity, dose-response; note: potency is the fitted concentration of half-maximal effect; nearly all actives have a fitted effect of over 40% in size
# Chain of Tyrosyl-DNA phosphodiesterase 1 (Homo sapiens) (Q9NUW8 whole entry, looked up): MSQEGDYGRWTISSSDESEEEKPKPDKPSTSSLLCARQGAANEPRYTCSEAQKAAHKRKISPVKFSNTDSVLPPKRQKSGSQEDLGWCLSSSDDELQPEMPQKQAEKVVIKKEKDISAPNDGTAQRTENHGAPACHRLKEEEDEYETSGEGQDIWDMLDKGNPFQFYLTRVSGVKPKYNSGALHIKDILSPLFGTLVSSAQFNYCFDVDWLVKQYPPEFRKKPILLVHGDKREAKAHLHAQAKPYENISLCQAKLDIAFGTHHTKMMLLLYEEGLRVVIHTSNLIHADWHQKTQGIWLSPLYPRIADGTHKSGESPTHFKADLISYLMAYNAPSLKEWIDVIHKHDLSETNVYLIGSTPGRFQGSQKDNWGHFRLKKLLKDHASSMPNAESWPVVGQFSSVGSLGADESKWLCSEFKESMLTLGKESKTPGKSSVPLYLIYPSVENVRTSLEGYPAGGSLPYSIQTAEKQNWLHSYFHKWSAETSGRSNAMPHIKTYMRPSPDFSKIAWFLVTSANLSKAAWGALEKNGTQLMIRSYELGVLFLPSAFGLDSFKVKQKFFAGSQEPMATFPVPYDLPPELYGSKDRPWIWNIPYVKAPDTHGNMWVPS
# Method in brief: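 Tdp1 1 nM + cpd, 15 min RT; add biotin/phosphotyrosine-FITC oligo 15 nM, 5 min RT; add AS donor/acceptor beads 10 ug/ml, 10 min RT; read AlphaScreen. No-enzyme wells = max signal.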
# [2] = biological target: Calcium and integrin-binding protein 1 (Homo sapiens) (UniProt Q99828); experiment: Primary qHTS for Identification of Calcium Integrin Binding Protein 1 (CIB1) Competitor (AID 1508620); conditions: CIB1-GST / FITC-alphaIIb peptide fluorescence polarization; series mostly up to 114 µM;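 note: GST tagged CIB1 binding a fluorescein labelled alphaIIb integrin peptide tracer; top concentration of the series differs between compounds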
# Chain of Calcium and integrin-binding protein 1 (Homo sapiens) (Q99828 whole entry, looked up): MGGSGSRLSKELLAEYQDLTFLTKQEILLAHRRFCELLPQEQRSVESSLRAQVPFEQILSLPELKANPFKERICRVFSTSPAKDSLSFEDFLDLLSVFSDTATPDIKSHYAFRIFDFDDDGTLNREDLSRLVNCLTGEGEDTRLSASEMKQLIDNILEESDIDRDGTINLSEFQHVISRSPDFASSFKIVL
# Method in brief: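 CIB1-GST (1 uM final) and compound incubated 15 min at room temperature before adding FITC-alphaIIb peptide tracer (100 nM final). Competition for binding read by fluorescence polarization (ex 480, em 540) after another 15 min at room temperature.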
# [3] = biological target: Mitogen-activated protein kinase 10 (Mus musculus) (UniProt Q61831); experiment: JNK3 AlphaScreen Assay (AID 530; active = well fitted curve in either direction with a large enough effect, not every such curve was filed as active;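 note: kinase came from lysate of stimulated human HepG2 cells; signal reports phosphorylation of biotinylated GST-cJun 1-79 at Ser73 with 10 µM ATP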); conditions: JNK3 lysate, c-Jun phosphorylation; series mostly up to 57.1 µM
# Method in brief: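 Compound titrations were preincubated 15 minutes at room temperature with substrate, antibody and pre-activated JNK3-containing HepG2 lysate. Reactions were started with 10 uM ATP and stopped with EDTA-containing bead buffer for AlphaScreen detection.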
# [4] = biological target: Cytochrome P450 3A4 (Homo sapiens) (UniProt P08684); experiment: qHTS Assay for Inhibitors and Substrates of Cytochrome P450 3A4 (AID 884); conditions: recombinant CYP3A4, Luciferin-PPXE luminescence; series mostly up to 57.1 µM; note: nearly all actives have a fitted effect of over 50% in size; note: potency is the fitted concentration of half-maximal effect
# Chain of Cytochrome P450 3A4 (Homo sapiens) (P08684 whole entry, looked up): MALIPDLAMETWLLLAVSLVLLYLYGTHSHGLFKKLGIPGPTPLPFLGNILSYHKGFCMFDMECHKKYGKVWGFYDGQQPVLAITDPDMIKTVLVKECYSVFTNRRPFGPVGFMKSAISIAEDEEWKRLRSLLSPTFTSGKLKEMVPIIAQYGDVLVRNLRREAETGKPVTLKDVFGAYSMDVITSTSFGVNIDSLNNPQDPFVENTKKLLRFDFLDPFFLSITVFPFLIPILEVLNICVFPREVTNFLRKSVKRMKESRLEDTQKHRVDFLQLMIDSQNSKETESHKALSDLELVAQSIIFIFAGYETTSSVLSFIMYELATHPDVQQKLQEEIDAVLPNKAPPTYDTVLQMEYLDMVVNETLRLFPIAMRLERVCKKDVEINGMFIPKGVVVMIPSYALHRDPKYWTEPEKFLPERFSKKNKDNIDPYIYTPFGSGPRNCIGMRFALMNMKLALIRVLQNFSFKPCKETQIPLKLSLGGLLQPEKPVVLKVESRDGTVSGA
# Method in brief: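 20 nM human CYP3A4 with 25 uM Luciferin-PPXE (at KM) in 200 mM KPO4, preincubated 10 min with compound; NADPH regeneration started a 60 min RT reaction. Luciferin detected by luminescence, normalized to 57 uM ketoconazole as full inhibition.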
SMILES,Potency [1],Potency [2],outcome [3],Potency [4]
Fc1ccc(CSc2nc3ncc(Br)cc3[nH]2)cc1,56.2 µM (active),inactive,–,–
CCCn1c(-c2ccc(F)cc2)nc2c(N3CCN(C)CC3)nc(C)nc21,–,inactive,inactive,–
CCCn1c(C)nc2c(N(C)CCN(C)C)nc(C)nc21,–,inactive,inactive,inactive
COCCNc1nc(C)nc2c1nc(-c1ccccc1)n2CCCN1CCCCC1C (stereo not given),–,inactive,inactive,–
CCCn1c(C)nc2c(NCCN3CCCCC3)nc(C)nc21,–,inactive,inactive,inactive
CCCn1c(C)nc2c(NCCN(C)C)nc(C)nc21,–,inactive,inactive,inactive
CCCn1c(C)nc2c(NC3CCN(Cc4ccccc4)CC3)nc(C)nc21,–,inactive,inactive,inactive
CCN(CC)CCCCn1c(-c2ccccc2)nc2c(NCCOC)nc(C)nc21,–,inactive,inactive,inactive
Cc1nc(NCc2ccccc2)c2nc(-c3ccccc3)n(CC3CCN(C)CC3)c2n1,–,inactive,inactive,inactive
CCCCNc1nc(C)nc2c1nc(-c1ccccc1)n2CCN1CCCCC1,–,inactive,inactive,3.16 µM (active)
CCN(CC)CCn1c(-c2ccccc2)nc2c(N3CCOCC3)nc(C)nc21,–,inactive,inactive,inactive
CCCn1c(C)nc2c(N3CCN(C)CC3)nc(C)nc21,–,inactive,inactive,inactive
CCN(CC)CCn1c(-c2ccccc2)nc2c(NCCO)nc(C)nc21,–,inactive,inactive,inactive
CCCn1c(C)nc2c(NCCCCN(C)C)nc(C)nc21,–,inactive,inactive,inactive
CCCn1c(C)nc2c(N3CCC(N(C)C)C3)nc(C)nc21 (stereo not given),–,inactive,inactive,inactive
CCCn1c(C)nc2c(NCC(C)(C)CN(C)C)nc(C)nc21,–,inactive,inactive,inactive

SMILES,Potency [1],Potency [2],outcome [3],Potency [4]
CCCn1c(-c2ccc(F)cc2)nc2c(N(C)CCN(C)C)nc(C)nc21,–,inactive,inactive,–
Cc1nc(N2CCOCC2)c2nc(-c3ccccc3)n(CC3CCN(C)CC3)c2n1,–,inactive,inactive,inactive
COCCNc1nc(C)nc2c1nc(-c1ccccc1)n2CC1CCN(C)CC1,–,inactive,inactive,inactive
CCCn1c(C)nc2c(NCCCN3CCCCC3C)nc(C)nc21 (stereo not given),–,inactive,inactive,inactive
Cc1nc(NCCO)c2nc(-c3ccccc3)n(CCCN(C)C)c2n1,–,inactive,inactive,inactive
Cc1nc(NC2CCCCC2)c2nc(-c3ccccc3)n(C(C)CN(C)C)c2n1 (stereo not given),–,inactive,inactive,12.6 µM (active)
CCCn1c(-c2ccc(F)cc2)nc2c(NCCN(CC)CC)nc(C)nc21,–,inactive,inactive,–
CCN(CC)CCCCn1c(-c2ccccc2)nc2c(Nc3ccccc3)nc(C)nc21,–,inactive,inactive,inactive
CCCn1c(C)nc2c(NCC3CCCN3CC)nc(C)nc21 (stereo not given),–,inactive,inactive,inactive
CCCn1c(-c2ccc(F)cc2)nc2c(NCCCN(C)C)nc(C)nc21,–,inactive,inactive,inactive
CCCn1c(C)nc2c(N3CCC(N4CCN(C)CC4)CC3)nc(C)nc21,–,inactive,inactive,inactive
CCCn1c(-c2ccc(F)cc2)nc2c(NC3CC4CCC(C3)N4C)nc(C)nc21 (stereo not given),–,inactive,inactive,–
CCN(CC)CCCn1c(-c2ccccc2)nc2c(N3CCOCC3)nc(C)nc21,–,inactive,inactive,inactive
Cc1nc(N2CCOCC2)c2nc(-c3ccccc3)n(CCCN(C)C)c2n1,–,inactive,inactive,inactive
Cc1nc(NCCO)c2nc(-c3ccccc3)n(CC3CCN(C)CC3)c2n1,–,inactive,inactive,inactive
Cc1nc(Nc2ccccc2)c2nc(-c3ccccc3)n(CCN3CCOCC3)c2n1,–,inactive,inactive,1.58 µM (active)
